The text below walks through data of PubChem BioAssay (NCI).

Common to all, as to experiment: NCI-60 one-dose screen, 48 h (100 = growth as untreated, 0 = no growth, -100 = all killed)
Experiment [1] deals with SK-MEL-2 melanoma. The note with it: 10 µM unless noted.
Experiment [2] has as its system EKVX NSCLC. To be noted: 10 µM unless noted.
The subject of experiment [3] is SN12C renal. To be noted: 10 µM unless noted.
For experiment [4], the system named is ACHN renal. To be noted: 10 µM unless noted.
In experiment [5] the test system is CAKI-1 renal. The note with it: 10 µM unless noted.
In experiment [6] the test system is A498 renal. To be noted: 10 µM unless noted.
The subject of experiment [7] is CCRF-CEM leukemia. The note with it: 10 µM unless noted.
For experiment [8], the system named is MOLT-4 leukemia. To be noted: 10 µM unless noted.
Experiment [9] deals with SR leukemia. The note with it: 10 µM unless noted.
For experiment [10], the system named is RPMI-8226 leukemia. To be noted: 10 µM unless noted.
Experiment [11] concerns OVCAR-8 ovarian. To be noted: 10 µM unless noted.
Experiment [12] has as its system OVCAR-5 ovarian. To be noted: 10 µM unless noted.
Experiment [13] concerns SK-OV-3 ovarian. The note with it: 10 µM unless noted.
The test system of experiment [14] is IGROV1 ovarian. To be noted: 10 µM unless noted.
Experiment [15] relates to OVCAR-3 ovarian. To be noted: 10 µM unless noted.
Experiment [16] has as its system HS 578T breast. To be noted: 10 µM unless noted.
The subject of experiment [17] is NCI/ADR-RES ovarian. The note with it: 10 µM unless noted.
Experiment [18] deals with TK-10 renal. To be noted: 10 µM unless noted.
In experiment [19] the test system is OVCAR-4 ovarian. The note with it: 10 µM.

About 83,000 compounds went through this panel and 20% of them were active in at least one assay; those are over-represented in the sample as a whole.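 Cell lines were cultured in 96-well plates, exposed to a single compound concentration, and assessed for percent growth 48 hours later.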 A number with no mark means an inactive call. The source made the active and inactive calls. Rule for the calls: active = growth percent below 10; inactive = the rest.

For `C=C(C)[C@@H]1CC[C@]2(C(N)=O)CC[C@]3(C)[C@H](CC[C@@H]4[C@@]5(C)C/C(=C/c6cccnc6)C(=O)C(C)(C)[C@@H]5CC[C@]43C)[C@@H]12`, the growth in [1] was -47.4% [100 µM] (active); in experiment [2], 21.2% [100 µM]; in [3] it was 18.5% [100 µM]; in experiment [4] it was 7.09% [100 µM] (active); in [5], 8.38% [100 µM] (active); in experiment [6], 17.3% [100 µM]. Moreover, the growth in experiment [7] was 7.08% [100 µM] (active); in [8], 2.39% [100 µM] (active); in [9], 10.7% [100 µM]; in [10], 6.37% [100 µM] (active); in experiment [11] it was 20.3% [100 µM]; in [12], -6.45% [100 µM] (active). The growth in experiment [13] is 12.9% [100 µM]; in experiment [14] it was 14.9% [100 µM]; in experiment [15], 12.5% [100 µM]; in experiment [16], 25.5% [100 µM]; in experiment [17] it was 14.7% [100 µM].

Take `C[C@H]1[C@H](C)CC[C@]2(C(=O)O)CC[C@]3(C)C(=CC[C@@H]4[C@@]5(C)C/C(=C/c6cccnc6)[C@H](O)C(C)(C)[C@@H]5CC[C@]43C)[C@H]12`: the growth is -28.1% [100 µM] (active) in [1]; 15.8% [100 µM] in experiment [2]; 3% [100 µM] (active) in [3]; 8.85% [100 µM] (active) in experiment [18]; 4.57% [100 µM] (active) in [4]; 7.71% [100 µM] (active) in [5]. The growth is 19% [100 µM] in experiment [6]; -1.43% [100 µM] (active) in experiment [7]; 2.42% [100 µM] (active) in [8]; 25.4% [100 µM] in experiment [9]; -4.1% [100 µM] (active) in [10]; 12.4% [100 µM] in [11]. In addition, the growth is -13.7% [100 µM] (active) in experiment [12]; 5.9% [100 µM] (active) in experiment [13]; 7.23% [100 µM] (active) in [14]; -39% [100 µM] (active) in experiment [15]; 4.34% [100 µM] (active) in [16]; 1.11% [100 µM] (active) in [17].

As for `COc1ccc(NC(=S)NNc2ccc(-c3ccc(OC)c(OC)c3)nn2)cc1`, the growth is 106% in experiment [1]; 104% in experiment [2]; 100% in experiment [3]; 102% in [4]; 77% in [5]; 83.4% in [6]. Also, the growth in experiment [7] was 103%; in experiment [8], 96.3%; in [9] it was 98.1%; in [10] it was 103%; in [11], 101%; in experiment [12], 103%. Besides, the growth is 100% in experiment [19]; 103% in [14]; 110% in experiment [15]; 95.8% in experiment [16]; 111% in experiment [17].

Turning to `O=C(NCCO)c1cccnc1`, the growth was 81.8% in experiment [1]; 109% in experiment [2]; 100% in experiment [3]; 110% in experiment [4]; 96.9% in [6]; 81.4% in [7]. Besides, the growth in experiment [8] was 107%; in experiment [9], 103%; in experiment [10], 95.4%; in [11], 102%; in experiment [12] it was 103%; in [19] it was 110%. Besides, the growth was 97.4% in experiment [13]; 100% in experiment [14]; 111% in experiment [15]; 92.1% in experiment [16]; 96.5% in experiment [17].

Regarding `CCOC(=O)c1nn(C2CCCCO2)c2ccc(NS(=O)(=O)c3ccc(C)cc3)cc12` (centres undefined), the growth was 106% in experiment [1]; 102% in experiment [2]; 93.6% in [3]; 111% in [18]; 94.3% in experiment [4]; 77.8% in [5]. Also, the growth is 62.9% in experiment [6]; 98.9% in experiment [7]; 86.2% in experiment [8]; 107% in experiment [9]; 98.3% in [10]; 96.9% in [11]. Also, the growth in experiment [12] is 110%; in [19], 87.2%; in experiment [14] it was 102%; in experiment [15], 104%; in experiment [16], 94.9%; in experiment [17], 99.6%.

Turning to `O=C1COCCN1c1ccc(Nc2nc(Cl)nc(N3CCOCC3)n2)cc1`, the growth was 91.6% in experiment [1]; 92.3% in experiment [2]; 102% in experiment [3]; 90.5% in experiment [18]; 98.5% in experiment [4]; 89.2% in experiment [5]. The growth in experiment [6] was 73.7%; in [8], 96.3%; in experiment [9] it was 88.9%; in experiment [10], 98.9%; in [11] it was 97.9%; in experiment [12], 88.3%. Also, the growth was 102% in experiment [19]; 103% in experiment [14]; 103% in [15]; 104% in experiment [16]; 97.6% in experiment [17].

For the compound `O=c1[nH]c2cc(Cl)c(Cl)cc2n2cc3ncccc3c12`, the growth in [1] is 112%; in experiment [2] it was 82.3%; in experiment [3], 83%; in experiment [18] it was 94.1%; in experiment [4], 89.7%; in experiment [5], 59.9%. The growth in [6] is 73.6%; in experiment [7], 52.1%; in experiment [8], 58.8%; in experiment [9] it was 27.4%; in experiment [10], 76.1%; in experiment [11], 82.4%. Moreover, the growth was 146% in experiment [12]; 98.9% in experiment [13]; 86.2% in [14]; 84.5% in [15]; 99.2% in [16]; 81.8% in [17].

As to `C[N+](C)(C)c1ncnc2[n-]cnc12`, the growth was 107% in experiment [1]; 81.8% in [2]; 72.3% in experiment [3]; 78.9% in experiment [18]; 95.3% in [4]; 58.8% in [5]. Further, the growth in experiment [6] is 81.5%; in experiment [7], 119%; in experiment [8], 102%; in experiment [9] it was 107%; in experiment [10], 126%; in [11] it was 93.7%. The growth is 76.4% in experiment [12]; 105% in experiment [19]; 98.7% in experiment [13]; 92.4% in experiment [15]; 95.6% in experiment [16]; 41.5% in experiment [17].

Turning to `Nc1ccc(NC(=O)c2ccccc2)c2c1C(=O)c1ccccc1C2=O`, the growth is 108% in experiment [1]; 76.3% in experiment [2]; 97.8% in experiment [3]; 96.1% in experiment [18]; 92.6% in [4]; 96.7% in experiment [5]. For the same compound, the growth in [6] is 113%; in [7] it was 91.1%; in experiment [8] it was 106%; in [9] it was 96.8%; in [10], 102%; in experiment [11] it was 96.9%. Further, the growth in experiment [12] was 117%; in [19], 103%; in experiment [13], 112%; in experiment [15] it was 96.5%; in experiment [17], 99.6%.

For the compound `O=c1[nH]c(CN2CCN(c3cccc(Cl)c3)CC2)nc2cc(Cl)ccc12`, the growth in [1] is 46.7%; in experiment [2] it was 105%; in experiment [3], 89.3%; in experiment [18], 106%; in [4], 97.5%; in [5] it was 99.4%. For the same compound, the growth in [6] is 114%; in experiment [7], 105%; in experiment [8], 120%; in experiment [9], 89.7%; in experiment [10], 34.7%; in experiment [11], 46.2%. For the same compound, the growth was 85.3% in [12]; 82.1% in experiment [13]; 100% in experiment [15]; 99% in experiment [16]; 86.4% in experiment [17].
